# Rv3671c inh – inhibitors of M. tuberculosis serine protease Rv3671c; inhibition, % at 5.96 µM; P9WHR9; 320,000 compounds, 0.048% hits; AID 2606; in the data active = inhibition above about 38%;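 note: extracellular domain of Rv3671c used as enzyme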
# FBA Mtb inh – Mtb fructose-bisphosphate aldolase inhibition; purified M. tuberculosis FBA, fluorescence read-out; inhibition, % at 1 µM; 360,000 compounds, 2.3% hits; AID 588726
# GDH-TPI counter-1 – inhibits GDH-TPI coupling enzymes, artifact for Mtb FBA screen. GDH-TPI coupled enzyme counterscreen, NADH absorbance. AID 588335. inhibition, % at 4.8 µM. 360,000 compounds, 1.2% hits; in the data active = inhibition above about 30%
# UGM FP inh – inhibitors of M. tuberculosis UDP-galactopyranose mutase; P9WIQ1; 320,000 compounds, 0.06% hits; inhibition, % at 10 µM; purified UGM, fluorescence polarization probe displacement; in the data active = inhibition above about 10%, passing the limit was not always enough
# Target sequence (P9WIQ1 whole entry, looked up): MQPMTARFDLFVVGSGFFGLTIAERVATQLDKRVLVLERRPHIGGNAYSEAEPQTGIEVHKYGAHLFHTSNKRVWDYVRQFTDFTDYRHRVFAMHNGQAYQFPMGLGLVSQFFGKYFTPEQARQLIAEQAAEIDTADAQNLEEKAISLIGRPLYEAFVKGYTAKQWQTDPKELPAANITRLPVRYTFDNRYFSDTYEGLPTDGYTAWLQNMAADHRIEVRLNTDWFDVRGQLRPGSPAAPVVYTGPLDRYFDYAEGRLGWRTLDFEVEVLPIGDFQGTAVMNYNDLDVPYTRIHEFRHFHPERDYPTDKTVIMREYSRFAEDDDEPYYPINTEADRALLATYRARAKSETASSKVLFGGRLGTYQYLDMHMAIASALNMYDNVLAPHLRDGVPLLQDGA
# Mtb bLac sens – beta-lactam sensitization of Mtb H37Rv; M. tuberculosis H37Rv growth with meropenem, percent inhibition; AID 434955; inhibition, % at 25 µM; 330,000 compounds, 0.27% hits; call rule not given here;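 note: growth measured after seven days incubation then overnight dye step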
# FadD28 FP inh – blocks FadD28 binding to the bisubstrate probe; fluorescence polarization; inhibition, % at 12.5 µM; 360,000 compounds, 0.22% hits; in the data active = inhibition above about 8.5%, passing the limit was not always enough
# Mtb FBA confirm – Mtb FBA inhibition, confirmed. shares compounds with FBA Mtb inh. AID 651616. purified M. tuberculosis FBA, fluorescence read-out. inhibition, % at 1 µM. 5,600 compounds, 78% hits
# GDH-TPI counter-2 – GDH-TPI inhibition counter-screen for FBA inhibitors | inhibition, % at 1 µM | GDH-TPI coupled enzyme counterscreen, fluorescence | AID 652141 | 5,600 compounds, 81% hits | shares compounds with FBA Mtb inh; in the data active = inhibition above about 10%
# Numbers stand for hits; - = inactive; ? = inconclusive; . = no result shown; + = active, no number. An excerpt weighted towards active compounds, which were near 3.7% of everything screened. Cut-off read from the data, not from the text of the source, unless noted: active = inhibition above about 27%; inactive = the rest.
SMILES,Rv3671c inh,FBA Mtb inh,GDH-TPI counter-1,UGM FP inh,Mtb bLac sens,FadD28 FP inh,Mtb FBA confirm,GDH-TPI counter-2
CCOc1ccc2nc(N3CCOCC3)nc(C)c2c1,-,50.6,-,-,-,-,130.9,108.9
CCCCCCSc1cc(-c2nc3cc(C)ccn3c2NCCCC)ccc1OC,-,-,-,-,-,-,.,.
COc1cc(C)cc2oc(=O)c(CC(=O)N3CCN(C(=O)C4COc5ccccc5O4)CC3)c(C)c12 (stereo unspecified),-,104,-,-,-,-,64,54
Cc1ccccc1S(=O)(=O)N1CCN(c2ccc3c(c2)C2CC3CCN2C(=O)OCc2ccccc2)CC1 (stereo unspecified),.,-,.,.,.,-,.,.
CN(C)C(CNC(=O)c1cc(-c2ccco2)nc2ccccc12)c1ccccc1 (stereo unspecified),-,37.7,-,-,-,-,-,-
CCN(Cc1ccccc1)c1ccc(/C=N/N2CCOCC2)cc1,-,-,-,-,-,-,.,.
CCOC(=O)CSC1=Nc2ccccc2C2=NC(CC(=O)NCc3ccccc3)C(=O)N12 (stereo unspecified),-,28.9,-,-,-,-,102.8,102.1
CCC(C)NC(=O)Cc1cn(C)c2ccccc12 (stereo unspecified),-,101.8,-,-,-,-,-,-
Cc1nc(-[n+]2nc(-c3ccncc3)nn2-c2ccccc2)sc1C,.,-,.,.,.,-,.,.
Nc1c2c(nc3ccccc13)CCN(Cc1ccccc1)C2,-,-,-,-,-,-,.,.
COC(=O)C[C@H]1c2cc(F)ccc2S(=O)(=O)N1c1ccc(N(C)C)cc1,-,-,-,-,-,-,.,.
COc1cccc(C(O)c2ncc(-c3cccc(F)c3)[nH]2)c1 (stereo unspecified),.,-,-,.,.,-,.,.
CC(C)Cn1cc(C(=O)NCc2cccs2)c2c3ccccc3n(C)c2c1=O,-,33.8,-,-,-,-,191.8,143.9
COc1ccc2nc(/C=N/NC(=O)CCCCCNC(=O)OC(C)(C)C)ccc2c1,-,62.9,33.3,-,-,-,94.5,86.0
O=S(=O)(NCc1ccc(F)cc1)c1ccc(-c2cnc(C3CC3)o2)cc1,-,29,-,-,-,-,-,16
COc1ccc(-c2cnc3c(NC=O)cc(-c4ccccc4OC)cn23)cc1OC,.,-,-,.,.,-,.,.
O=[N+]([O-])c1ccc(/C=N/Nc2ccccn2)cc1,-,-,-,-,-,-,.,.
Nc1ccc2nc(-c3cccnc3)[nH]c2c1,-,-,-,-,-,-,.,.
Cc1cc(OCC(=O)NCCCN2CCCC2=O)c2c(C)cc(=O)oc2c1,-,103,-,-,-,-,-,-
Cc1c(OCc2nn[nH]n2)ccc2c3c(c(=O)oc12)CCC(C)C3 (stereo unspecified),-,107,-,-,-,-,+,155
N#Cc1c(Cl)nc(N/N=C/c2ccccc2)c(Cl)c1Cl,-,-,-,-,-,-,.,.
C#CCOc1ccc2c(C)cc(=O)oc2c1,-,40,-,-,-,-,64,44
CCN1CCN(C(=O)Nc2cccc3ccccc23)CC1,-,44,-,-,-,-,71,72
COc1ccccc1/C=N/Nc1nc(C)cc(C)n1,-,-,-,-,-,-,.,.
CCCCCCSc1cccc(-c2nc3ccccn3c2NCc2ccccc2)c1,-,42,-,-,-,-,101,66
SMILES,Rv3671c inh,FBA Mtb inh,GDH-TPI counter-1,UGM FP inh,Mtb bLac sens,FadD28 FP inh,Mtb FBA confirm,GDH-TPI counter-2
Cc1ccc(C2NC(=O)NC3=C2CCc2ccccc23)cc1 (stereo unspecified),-,35,-,-,-,-,61,55
CN1CCC(N2CCN(C3CN(C4CCCC4)S(=O)(=O)C3)CC2)CC1 (stereo unspecified),.,-,.,.,.,-,.,.
CCn1c(/C=N/n2cnnc2)nc2ccccc21,-,28,47,-,-,-,116,83
COC(=O)c1[nH]c2ccc(Cl)cc2c1NC(=O)C1CC1,-,-,-,-,-,-,.,.
COc1cccc(-c2c(C(=O)O)cc(O)c3ccc(OC)cc23)c1,.,34.1,-,.,.,-,-,-
CCc1ccc2nc3nc(C)cc(C)c3c(N)c2c1,-,34,-,-,-,-,103,77
COC(=O)Cn1cc(/C=C2\C(=O)NC(=O)N(c3ccc(OC)cc3)C2=O)c2ccccc21,-,-,-,-,-,.,.,.
O=C(CCCCCN1C(=O)c2cccc3cccc(c23)C1=O)NCCO,-,36,-,-,-,-,90,74
O=C1C(=O)N(C2CCS(=O)(=O)C2)C(c2cccc(O)c2)/C1=C(/O)c1ccc(Cl)cc1 (stereo unspecified),-,-,-,-,-,-,.,.
O=C1c2cc(Cl)ccc2-c2c(O)cc(Cl)cc21,.,-,-,.,.,-,.,.
COc1cc2sc(-c3ccc(S(C)(=O)=O)cc3)c(C(=O)NCCCCO)c2cc1OC,-,45.9,31.0,-,-,-,45.8,30.5
O=C(NCC(O)CO)c1ccc2[nH]c3ccccc3c2c1 (stereo unspecified),-,63.4,-,-,-,-,135.0,107.5
CC1(C)CC(=O)C=C(c2ccc(COC(=O)c3ccccc3)cc2)C1=O,.,-,-,.,.,-,.,.
CS(=O)(=O)c1ccc2nc(NC(=O)c3ccc(Cn4cc(Br)cn4)o3)sc2c1,-,-,31.3,-,-,-,.,.
C=CCc1c(C)nc(SC)nc1Nc1ccc(C(=O)O)cc1,-,-,-,-,?,-,.,.
CN(C(=O)C1CCOC1)c1nnc(-c2ccncc2)s1 (stereo unspecified),-,-,-,-,-,-,.,.
COCCNC(=O)c1cc2c(c(-c3cccc(-c4cc5ccccc5o4)c3)n1)[C@@H](CCO)N(S(=O)C(C)(C)C)C2 (stereo partly specified),.,-,.,.,.,-,.,.
Cc1cc(=O)oc2cc(OC(C)C)ccc12,-,73,-,-,-,-,+,178
CC(=O)N1CCc2c(sc(NC(=O)C3CCCN3S(=O)(=O)c3cccs3)c2C#N)C1 (stereo unspecified),-,33,-,-,-,-,48,35
CCN1C[C@@H]2[C@@H]3C(=O)N(C)C(=O)[C@@H]3[C@](CC)(C1=O)N2C(=O)c1ccc(Cl)cc1,.,-,-,.,.,-,.,.
COc1ccc(CCN2CC(C(=O)NCCc3ccccc3C(F)(F)F)CCC2=O)cc1 (stereo unspecified),-,-,-,-,-,-,.,.
O=S(=O)(c1cccc(Cl)c1)N1CN(CC2CCCO2)c2nc3ccccc3nc21 (stereo unspecified),-,36.1,-,-,-,-,187.6,146.0
Cc1cc(O)c2c(C)c(CC(=O)N3CCN(C(=O)C4COc5ccccc5O4)CC3)c(=O)oc2c1 (stereo unspecified),-,-,-,-,-,-,.,.

# Screening results: PubChem BioAssay, several laboratories
